HT1080 IDH1KD tx: qHTS for induction of synthetic lethality in tumor cells producing 2HG: qHTS for the HT-1080-IDH1KD cell line. HT-1080 IDH1 knockdown viability, ATP luminescence, 48 h. Potency, µM (highest dose often 46.1 µM), hits mostly cytotoxic. hit rate 2% among 360,000. AID 686971, 2013
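CellTiter-Glo luminescence after 48 h compound exposure at 37 degrees C of IDH1-knockdown HT-1080 cells in 5% FBS RPMI. %Activity scaled between DMSO wells and cell-free media wells, with curves fitted and assigned curve classes.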
KB-3-1 cytotox: qHTS assay for MDR1-selective chemotherapeutics: Primary screen using the parental adenocarcinoma cell KB-3-1; KB-3-1 viability, CellTiter-Glo ATP luminescence, 72 h; Potency, µM (series often up to 46.1 µM), hits mostly cytotoxic; hit rate 1.4% among 400,000; AID 1347075, 2019; also: nearly all actives have a fitted effect of over 60% in size
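KB-3-1 cells, DMEM (no phenol red) + 10% FBS; compound by pin transfer, 72 h, 37 °C. Readout: CellTiter-Glo luminescence after 10 min. Data normalized, curve-fitted.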
HT1080-NT tox: qHTS for induction of synthetic lethality in tumor cells producing 2HG: qHTS for the HT-1080-NT fibrosarcoma cell line. HT-1080-NT fibrosarcoma viability, CellTiter-Glo ATP luminescence, 48 h. Potency, µM (titrated, usually from 46.1 µM), hits mostly cytotoxic. hit rate 1.6% among 360,000. AID 686970, 2013;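 also: NT is the 2HG producing partner of a matched IDH1 knockdown line; nearly all actives have a fitted effect of over 55% in size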
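Toxicity toward the 2HG-producing NT line was scored as %Activity, normalised to DMSO and no-cell wells, from CellTiter-Glo luminescence after 48 hours' treatment.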
TDP1 cell noCPT: qHTS for Inhibitors of human tyrosyl-DNA phosphodiesterase 1 (TDP1): qHTS in cells in absence of CPT; hit rate 15% among 420,000; AID 686978, 2013; DT40 Tdp1-/- hTDP1 cells, no CPT, ATP luminescence, 48 h; Potency, µM (top dose mostly 46.2 µM), usual class: inhibitors; also: nearly all actives have a fitted effect of over 55% in size
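Luminescent ATP content (CellTiter-Glo) served as the growth readout. Knockout chicken DT40 cells expressing human TDP1 were exposed to compounds without camptothecin for a minimum 48 hr at 37 °C.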
KB-V1 cytotox: qHTS assay for MDR1-selective chemotherapeutics: Primary screen using the drug-selected MDR subline cells KB-V1. KB-V1 MDR cells viability, CellTiter-Glo, 72 h. hit rate 3.4% among 400,000. Potency, µM (series often up to 46.1 µM), hits mostly cytotoxic; also: nearly all actives have a fitted effect of over 60% in size
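Compound-treated KB-V1 multidrug-resistant cells, 72 h, 37 degrees C; viability by CellTiter-Glo. Fitted qHTS curves give the values.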
TDP1 cell CPT: qHTS for Inhibitors of human tyrosyl-DNA phosphodiesterase 1 (TDP1): qHTS in cells in presence of CPT | chicken DT40 Tdp1-/-;hTDP1 cells + 20 nM CPT, ATP luminescence, 48 h | Potency, µM (top dose mostly 46.2 µM), most hits filed as inhibitors | hit rate 12% among 420,000; also: nearly all actives have a fitted effect of over 55% in size
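Chicken DT40 Tdp1-/- cells stably complemented with human TDP1 were seeded at 400 cells/well in medium containing 20 nM camptothecin, exposed to pin-transferred compounds, and grown at 37 °C for at least 48 hr. Viability was read as ATP luminescence.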
A number is an active result; [ ] = remark or other dose. Hits are enriched below; roughly 19% of the tested compounds scored in any of these assays. Calls follow the shape of the dose curve; as a rule, active = well fitted curve in the direction sought with a large enough effect; inconclusive = small, poorly fitted or top-dose-only effect, or another doubt; inactive = no such curve, though single readings can be large; an effect the other way counts as inactive or inconclusive.

Results for COc1cccc(/C=C/C(=O)OCC(=O)NCC2CCCCC2)c1OC ?
HT1080 IDH1KD tx: inactive; KB-3-1 cytotox: inactive; HT1080-NT tox: inactive[9.24 µM]; TDP1 cell noCPT: inactive; KB-V1 cytotox: inactive; TDP1 cell CPT: inactive

What do the screens show for `NC(=O)C1CCN(C2CC(=O)N(Cc3ccc(N4CCCC4=O)cc3)C2=O)CC1` (stereo not drawn)?
HT1080 IDH1KD tx: inactive; KB-3-1 cytotox: inactive; HT1080-NT tox: inactive; TDP1 cell noCPT: inconclusive; KB-V1 cytotox: inactive; TDP1 cell CPT: 26µM

Results for CCCN(CCC)C(=O)C1CCCN1S(=O)(=O)c1cccc2nsnc12 (stereo not drawn) ?
HT1080 IDH1KD tx: inactive; KB-3-1 cytotox: inactive; HT1080-NT tox: inactive; TDP1 cell noCPT: inactive; KB-V1 cytotox: inactive; TDP1 cell CPT: inactive

How did CCCC[C@@H]1CNC(=O)C(=O)N1CCc1cc(C(F)(F)F)cc(C(F)(F)F)c1 do in these assays?
HT1080 IDH1KD tx: inactive; KB-3-1 cytotox: inactive; HT1080-NT tox: inactive; TDP1 cell noCPT: inconclusive; KB-V1 cytotox: inconclusive; TDP1 cell CPT: inactive

How did CC(C)[C@H](NS(=O)(=O)c1ccc2c(c1)OCCO2)C(=O)OCC(=O)Nc1cc(Cl)ccc1Cl do in these assays?
HT1080 IDH1KD tx: inactive; KB-3-1 cytotox: inactive; HT1080-NT tox: inactive; TDP1 cell noCPT: 29µM; KB-V1 cytotox: inactive; TDP1 cell CPT: inconclusive

Results for Cc1cc(Oc2ccccc2)nc(-c2ccccc2O)n1 ?
HT1080 IDH1KD tx: inactive; KB-3-1 cytotox: inactive; HT1080-NT tox: inactive; TDP1 cell noCPT: inactive; KB-V1 cytotox: inactive; TDP1 cell CPT: inactive

How did Cc1c(C(=O)NCc2ccc3c(c2)OCCO3)sc(=O)n1Cc1ccc2c(c1)OCO2 do in these assays?
HT1080 IDH1KD tx: inactive; KB-3-1 cytotox: inactive; HT1080-NT tox: inactive; TDP1 cell noCPT: inconclusive; KB-V1 cytotox: inconclusive; TDP1 cell CPT: inconclusive

What do the screens show for `Cc1ncc(CO)c(/C=N/NC(=S)Nc2ccc(F)cc2)c1O`?
HT1080 IDH1KD tx: inconclusive; KB-3-1 cytotox: inconclusive; HT1080-NT tox: inactive; TDP1 cell noCPT: 10.3µM; KB-V1 cytotox: inactive; TDP1 cell CPT: 16.4µM

Results for Cc1c(Cl)cccc1Nc1nn2c(=O)c3ccc(C(=O)NCCC4=CCCCC4)cc3nc2s1 ?
KB-3-1 cytotox: inconclusive; TDP1 cell noCPT: 4.6µM; KB-V1 cytotox: inactive; TDP1 cell CPT: inconclusive

How did COc1ccc(C=O)cc1Cn1c(C)cc(C)c(C#N)c1=O do in these assays?
HT1080 IDH1KD tx: inactive; KB-3-1 cytotox: inconclusive; HT1080-NT tox: inactive; TDP1 cell noCPT: 16µM; KB-V1 cytotox: inactive; TDP1 cell CPT: 16µM

What do the screens show for `O=C(CNC(=O)c1ccc(F)cc1)OCc1cc(=O)n2ccsc2n1`?
KB-3-1 cytotox: inactive; TDP1 cell noCPT: inactive; KB-V1 cytotox: inactive; TDP1 cell CPT: inactive

Results for COc1cccc(-c2cn3c(n2)sc2cc(C(=O)NCCc4ccccc4)ccc23)c1 ?
TDP1 cell noCPT: 7.3µM; TDP1 cell CPT: 7.3µM

Results for CNCCCCCCCCSc1nc(C(C)C)ccc1C(=O)c1cccs1 ?
TDP1 cell noCPT: 4.2µM; TDP1 cell CPT: 4.2µM

Results for COc1ccc(-c2ccccc2)cc1NC(=O)[C@@H]1O[C@H](CO)[C@H](O)[C@H](O)[C@H]1O ?
HT1080 IDH1KD tx: inactive; KB-3-1 cytotox: inactive; HT1080-NT tox: inactive; TDP1 cell noCPT: inactive; KB-V1 cytotox: inactive; TDP1 cell CPT: inactive

Results for COc1ccc(-c2nn3c(=O)cc(CN4CCN(C(=O)/C=C/c5ccccc5)CC4)nc3s2)cc1 ?
KB-3-1 cytotox: inactive; TDP1 cell noCPT: inconclusive; KB-V1 cytotox: inactive; TDP1 cell CPT: inactive

What do the screens show for `Cc1cccc(-n2c(=O)c3c(c4cc(C)ccc4n3C)n(CC(=O)NCCC3=CCCCC3)c2=O)c1`?
KB-3-1 cytotox: inactive; TDP1 cell noCPT: inconclusive; KB-V1 cytotox: inactive; TDP1 cell CPT: inconclusive

Results for COc1ccc(CCNc2nc3cc(OC)c(OC)cc3c3nc(-c4cccnc4)nn23)cc1OC ?
TDP1 cell noCPT: inactive; TDP1 cell CPT: inactive

Results for CCC(=O)N1Cc2cc(C(=O)NCC(F)(F)F)nc(-c3cccc(-c4cncnc4)c3)c2[C@@H]1CCO ?
HT1080 IDH1KD tx: inconclusive; KB-3-1 cytotox: inconclusive; HT1080-NT tox: inactive; TDP1 cell noCPT: inconclusive; KB-V1 cytotox: inactive; TDP1 cell CPT: 21µM

What do the screens show for `COC(=O)N1CCC2(CC1)CN(c1ccccn1)C2`?
TDP1 cell noCPT: inactive; TDP1 cell CPT: inactive

How did CCOc1cc(-c2nnc(-c3ccco3)o2)cc(OCC)c1OCC do in these assays?
HT1080 IDH1KD tx: inactive; KB-3-1 cytotox: inactive; HT1080-NT tox: inactive; TDP1 cell noCPT: 12µM; KB-V1 cytotox: inconclusive; TDP1 cell CPT: 18µM

Results for COC[C@@H]1CCCN1c1ccc2c(c1)O[C@H](COCc1ccccc1)CN([C@@H](C)c1ccccc1)S2(=O)=O ?
HT1080 IDH1KD tx: inactive; KB-3-1 cytotox: inactive; HT1080-NT tox: inactive; TDP1 cell noCPT: 3.7µM; KB-V1 cytotox: inactive; TDP1 cell CPT: 2.6µM

What do the screens show for `Nc1nonc1-c1nc2ccccc2n1Cc1ccccc1`?
HT1080 IDH1KD tx: inconclusive; KB-3-1 cytotox: inconclusive; HT1080-NT tox: inconclusive; TDP1 cell noCPT: 29µM; KB-V1 cytotox: inconclusive; TDP1 cell CPT: inconclusive

Results for COc1cc(SC)ccc1C(=O)OCC(=O)NCCC1=CCCCC1 ?
HT1080 IDH1KD tx: inactive; KB-3-1 cytotox: inactive; HT1080-NT tox: inactive; TDP1 cell noCPT: inactive; KB-V1 cytotox: inactive; TDP1 cell CPT: inactive

What do the screens show for `CNC(=O)[C@@]1(Cc2ccccc2)C=C[C@@H](C)N1C(=O)OC`?
HT1080 IDH1KD tx: inactive; KB-3-1 cytotox: inactive; HT1080-NT tox: inactive; TDP1 cell noCPT: inactive; KB-V1 cytotox: inactive; TDP1 cell CPT: inactive

How did COc1ccccc1Nc1nnc(SCC(=O)Nc2nc(-c3ccc(F)cc3)cs2)s1 do in these assays?
HT1080 IDH1KD tx: inconclusive; KB-3-1 cytotox: inactive; HT1080-NT tox: 23µM; TDP1 cell noCPT: 13µM; KB-V1 cytotox: inactive; TDP1 cell CPT: 15µM

How did CCCC(=NC(C)CC)C1=C(O)CC(c2ccccc2)CC1=O (stereo not drawn) do in these assays?
HT1080 IDH1KD tx: inactive; KB-3-1 cytotox: inactive; HT1080-NT tox: inactive; TDP1 cell noCPT: inconclusive; KB-V1 cytotox: inactive; TDP1 cell CPT: inconclusive
